Data on 24 compounds can be found in PubChem BioAssay (EPA / NIEHS).

Where “and” joins values, the source holds several entries; their conditions need not be identical. Identical values can stand only once. Calls of active or inactive are those of the source. How the source made its calls: active means hit-call score of the fitted dose curve at least 0.9, where 1 is the maximum; inactive means score below 0.9.

A short description of this test: IUF_NPC3_neuronal_differentiation_120hr: Leibniz Research Institute for Environmental Medicine (IUF) 120-hour Neuronal Differentiation Assay (NPC3) (AID 2284301). As for the experimental part:
IUF_NPC2-5 is a cell-based, multiplexed assay that uses hNPC, a human primary neural progenitor cells, with measurements taken at 72 or 120 hours after chemical dosing in a 96-well plate. Human neural progenitor cells (hNPC) are generated from human fetal brain cortex at gestational week (GW) 16-19. In the neural progenitor cell migration and differentiation assay (NPC2-5), hNPCs grown as spheres are plated on an extracellular matrix and migrate and differentiate out of the sphere core. The processes radial glia migration, neuronal and oligodendrocyte migration as well as neuronal differentiation, neuronal morphology and oligodendrocyte differentiation are studied using automated phase contrast imaging and automated fluorescence imaging in combination with high content image analysis. In parallel, the cell viability is assessed using an alamar blue viability assay and the cytotoxicity using a lactate dehydrogenase dependent membrane integrity assay.IUF_NPC3_neuronal_differentiation_120hr is one of 12 assay components measured from the IUF_NPC2-5 assay. Neuronal differentiation is determined as the number of all TUBB3 positive cells in percent of the number of Hoechst-positive nuclei in the total neurosphere migration area (see IUF_NPC2a_ glia_migration_120hr) after 120 hr of migration/differentiation. Neurons are automatically identified using a convolutional neural network (CNN) that was trained using manually annotated images of differentiated neurons. Data from the IUF_NPC3_neuronal_differentiation_120hr component was analyzed at the endpoint IUF_NPC3_neuronal_differentiation_120hr in the positive analysis fitting direction relative to DMSO as the negative control and baseline of activity. Using a type of differentiation reporter, gain or loss-of-signal activity can be used to understand developmental effects.
Culture protocol: After the cell expansion period the cells are cultured for up to four weeks in which they are passaged every week as described in 3.6. Between one to three days after passaging spheres at a size of 0.3 mm are picked for the test method. For the assessment of neural progenitor cell migration and differentiation, the spheres are plated on poly-D-lysine/laminin coated 96-well flat bottom plates in differentiation medium (N2) to initiate migration and differentiation. Thereby one 0.3 mm big sphere is plated in the middle of a well. The differentiation medium consists of DMEM and Ham's F12 at a ratio of 3 to 1 supplemented with 1% N2 and 1% penicillin and streptomycin. Within 5 days NPCs radially migrate out of the sphere core and differentiate into radial glia cells (nestin positive), neurons (TUBB3 positive), oligodendrocytes (O4 positive) and astrocytes (GFAP positive). Cultivation during the test method is performed at 37C and 5% CO2 at a ph of 7.2-7.6.Exposure: 0.3 mm big hNPC are plated in the already prepared test conditions. Exposure starts at day 0 of differentiation and is continued over five days of differentiation until the experiment is terminated. Cells are fed with fresh medium at day 3 of differentiation. Therefore, half of the test condition solution (e.g. solvent control or compound dilution) is replaced by freshly prepared test condition solution.Test Method: Migration distance and cytotoxicity is determined after 72 hours based on brightfield images of each well. The assay is terminated by the assessment of cell viability and cytotoxicity as well as cell fixation after 120 h. Immunocytochemistry is performed for Hoechst positive nuclei, TUBB3 positive neurons and O4 positive oligodendrocytes. On the ICC images, migration after 120 hours, neuronal and oligodendrocyte number, neuronal morphology and neuron/oligodendrocyte specific migration is assessed. immunocytochemical staining (ICC) generates an image for each sphere. The plates are scanned using an automated high content imaging device and all nuclei and their positions are determined automatically based on their intensity and size. […]
Consider `COP(=O)(OC)OC(Br)C(Cl)(Cl)Br` (centres undefined), for which the AC50 was 40.9 µM (active).
Take `CCOP(=S)(Oc1cnc(C(C)(C)C)nc1)OC(C)C` (centres undefined): the result was inactive.
With `CSC1=N[C@@](C)(c2ccccc2)C(=O)N1Nc1ccccc1`, the result was inactive.
With `CC(C)N(C(=O)SCC(Cl)=C(Cl)Cl)C(C)C`, the call was inactive.
Same read-out and setting: the result for `CN(C)[C@@H]1C(=O)C(C(N)=O)=C(O)[C@@]2(O)C(=O)C3=C(O)c4c(O)cccc4[C@@](C)(O)[C@H]3[C@H](O)[C@@H]12` reads “inactive”; that for `CCOP(=O)(NC(C)C)Oc1ccc(SC)c(C)c1` (centres undefined), “inactive”; that for `C[N+]1(C)CCCCC1`, “inactive”.
With `CCCCSP(=O)(SCCCC)SCCCC`, the compound was classed as inactive.
Consider `S=C1NCCN1`, for which the compound was called inactive.
Consider `O=[N+]([O-])c1cc(C(F)(F)F)c(Cl)c([N+](=O)[O-])c1Nc1ncc(C(F)(F)F)cc1Cl`, for which the AC50 was 0.601 µM (active).
Take `CCOP(=S)(OCC)Oc1cc(C)nc(C(C)C)n1`: the result was inactive.
`CN1COCN(Cc2cnc(Cl)s2)C1=N[N+](=O)[O-]`: the result was inactive.
Consider `CC[C@H](C)[C@H]1O[C@]2(C=C[C@@H]1C)C[C@@H]1C[C@@H](C/C=C(\C)[C@@H](O[C@H]3C[C@H](OC)[C@@H](O[C@H]4C[C@H](OC)[C@@H](NC)[C@H](C)O4)[C@H](C)O3)[C@@H](C)/C=C/C=C3\CO[C@@H]4[C@H](O)C(C)=C[C@@H](C(=O)O1)[C@]34O)O2`, for which the AC50 was 1.27 µM (active).
On to `COP(=O)(NC(C)=O)SC` (centres undefined), for which the compound was called inactive.
Still for that read-out and setting: the result for `COP(=O)(OC)C(O)C(Cl)(Cl)Cl` (centres undefined) reads “inactive”; that for `CCOC(=O)CC(SP(=O)(OC)OC)C(=O)OCC` (centres undefined), “inactive”.
As for `CCCSP(=O)(OCC)SCCC`, the compound was called inactive.
In the case of `CCOP(=S)(OCC)SCCSCC`, the result was inactive.
With `CON=C(C(=O)OC)c1ccccc1CON=C(C)c1cccc(C(F)(F)F)c1`, the AC50 is 1.06 µM (active).
In the case of `CC(=NC#N)N(C)Cc1ccc(Cl)nc1`, the call was inactive.
With `CCOP(=S)(OCC)OC(Cl)C(Cl)(Cl)Cl` (centres undefined), the result was inactive.
Turning to `CC1=NNC(=O)N(/N=C/c2cccnc2)C1`, the compound was called inactive.
As for `CCOP(=O)(OCC)Oc1cc(C)nc(C(C)C)n1`, the outcome was inactive.
Regarding `C=C(C)[C@H]1Cc2c(ccc3c2O[C@@H]2COc4cc(OC)c(OC)cc4[C@@H]2C3=O)O1`, the AC50 is 58 nM (active) and 7.87 nM (active).

A word on the AC50: it is the concentration at which the activity in the assay is half-maximal.
